{"source": "PubChem BioAssay (NCATS)", "key": {"[1]": {"molecular_target": "Cytochrome P450 3A4 (Homo sapiens) (UniProt P08684)", "sequence (P08684 whole entry, looked up)": "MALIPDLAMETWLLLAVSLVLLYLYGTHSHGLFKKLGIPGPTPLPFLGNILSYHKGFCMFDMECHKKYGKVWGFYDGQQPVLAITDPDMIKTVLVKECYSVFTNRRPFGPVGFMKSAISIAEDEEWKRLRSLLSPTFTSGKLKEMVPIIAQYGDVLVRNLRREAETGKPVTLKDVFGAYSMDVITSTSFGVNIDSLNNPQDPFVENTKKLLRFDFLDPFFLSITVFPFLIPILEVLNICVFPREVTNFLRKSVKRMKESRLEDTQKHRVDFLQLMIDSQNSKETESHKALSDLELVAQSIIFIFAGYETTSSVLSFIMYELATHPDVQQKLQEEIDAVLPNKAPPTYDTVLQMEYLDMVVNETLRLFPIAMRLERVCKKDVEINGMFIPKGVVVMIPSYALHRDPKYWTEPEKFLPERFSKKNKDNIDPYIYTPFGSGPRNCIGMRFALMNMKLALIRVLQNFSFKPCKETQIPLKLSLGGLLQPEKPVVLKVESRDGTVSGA", "experiment": "qHTS Assay for Inhibitors and Substrates of Cytochrome P450 3A4 (AID 884); note: nearly all actives have a fitted effect of over 50% in size; note: potency is the fitted concentration of half-maximal effect; for activity change, negative = inhibition: series mostly up to about 57 µM", "procedure,_shortened": "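Luminescent readout of luciferin produced by CYP3A4 (20 nM) dealkylation of Luciferin-PPXE, 25 uM (its KM). NADPH-driven reaction ran 60 min at RT after 10 min compound preincubation; data scaled to 57 uM ketoconazole as 100% inhibition.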"}, "[2]": {"molecular_target": "Cytochrome P450 3A4 (Homo sapiens) (UniProt P08684)", "experiment": "qHTS Assay for Activators of Cytochrome P450 3A4 (AID 885); note: nearly all actives have a fitted effect of over 65% in size; note: potency is the fitted concentration of half-maximal effect", "procedure,_shortened": "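Using 20nM recombinant human CYP3A4 in potassium phosphate (200mM), substrate Luciferin-PPXE at 25uM, luminescent luciferin detection followed a 60-min RT NADPH reaction; data scaled to 57 uM ketoconazole.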"}, "[3]": {"experiment": "Confirmation and Secondary Assay for Modulators of Hemoglobin Beta Chain Splicing at IVS2 654 locus (AID 910);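 note: per-well total GFP intensity by laser scanning cytometry after 2-day treatment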", "procedure,_shortened": "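HeLa cells stably carrying EGFP interrupted by mutant beta-globin IVS2-654 intron (CMV-driven) were treated with compound for 2 days at 37C; corrected splicing was scored as total peak GFP intensity per well (488 nm excitation, 500-520 nm emission).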"}, "[4]": {"experiment": "Confirmation and Secondary Assay for Modulators of Hemoglobin Beta Chain Splicing at IVS2 705 locus (AID 930);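 note: HeLa cells stably expressing the EGFP-705 splicing reporter; series mostly up to about 46 µM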", "procedure,_shortened": "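Per-well GFP, captured at 1 x 8 µm resolution with 488 nm excitation, served as the read-out for HeLa EGFP-705 cells incubated 2 days with test compound versus DMSO.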"}, "[5]": {"molecular_target": "Alpha-galactosidase (Coffea arabica) (UniProt Q42656)", "sequence (Q42656 whole entry, looked up)": "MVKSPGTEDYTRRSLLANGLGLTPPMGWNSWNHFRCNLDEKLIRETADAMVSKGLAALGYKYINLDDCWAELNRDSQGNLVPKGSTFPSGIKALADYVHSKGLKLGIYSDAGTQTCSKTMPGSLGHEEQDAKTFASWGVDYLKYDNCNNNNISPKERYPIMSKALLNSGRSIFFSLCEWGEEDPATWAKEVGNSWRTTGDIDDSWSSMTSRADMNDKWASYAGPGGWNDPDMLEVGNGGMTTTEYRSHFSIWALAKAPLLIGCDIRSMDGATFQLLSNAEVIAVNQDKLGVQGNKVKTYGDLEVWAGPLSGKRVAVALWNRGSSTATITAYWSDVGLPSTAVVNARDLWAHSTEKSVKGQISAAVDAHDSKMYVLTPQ", "experiment": "Counterscreen for Glucocerebrosidase Inhibitors: qHTS Assay for Coffee Bean alpha-Galactosidase at pH 4.5 (AID 957); note: series mostly up to about 77 µM", "procedure,_shortened": "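Quantitative HTS of compounds (0.7 nM to 77 uM) against coffee bean alpha-galactosidase at pH 4.5, measuring 4-methylumbelliferone fluorescence released from 80 uM substrate.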"}, "[6]": {"molecular_target": "Alpha-galactosidase (Coffea arabica) (UniProt Q42656)", "experiment": "Counterscreen for Glucocerebrosidase Inhibitors: qHTS Assay for Coffee Bean alpha-Galactosidase at pH 5.9 (AID 998)", "procedure,_shortened": "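In 50 mM citric acid pH 5.9 with 0.005% Tween-20, coffee bean enzyme hydrolyses 80 uM 4-MU alpha-D-galactopyranoside over 20 min at RT. Activity is normalized to controls; AC50 comes from Hill-modelled concentration-response data.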"}, "[7]": {"molecular_target": "Cytochrome P450 2D6 (Homo sapiens) (UniProt P10635)", "sequence (P10635 whole entry, looked up)": "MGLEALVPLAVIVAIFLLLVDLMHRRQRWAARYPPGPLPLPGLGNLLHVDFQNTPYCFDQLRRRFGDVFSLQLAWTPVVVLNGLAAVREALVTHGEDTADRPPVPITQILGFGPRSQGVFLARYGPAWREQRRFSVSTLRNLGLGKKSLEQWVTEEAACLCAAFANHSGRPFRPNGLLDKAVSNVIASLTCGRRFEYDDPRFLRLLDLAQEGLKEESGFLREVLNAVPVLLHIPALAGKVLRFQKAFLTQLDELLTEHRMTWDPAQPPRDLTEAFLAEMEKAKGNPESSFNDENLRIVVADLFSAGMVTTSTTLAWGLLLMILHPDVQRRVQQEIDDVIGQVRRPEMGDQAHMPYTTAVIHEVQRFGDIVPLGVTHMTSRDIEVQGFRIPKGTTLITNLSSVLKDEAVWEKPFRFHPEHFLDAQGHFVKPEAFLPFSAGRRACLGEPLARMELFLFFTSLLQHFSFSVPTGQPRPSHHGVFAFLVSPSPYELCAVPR", "experiment": "qHTS Assay for Inhibitors and Substrates of Cytochrome P450 2D6 (AID 891); note: potency is the fitted concentration of half-maximal effect; nearly all actives have a fitted effect of over 60% in size", "procedure,_shortened": "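Luminescent read-out of luciferin formed by 5 nM human CYP2D6 demethylating 30 uM Luciferin-ME EGE (Km level) over 60 min at room temperature after NADPH regeneration addition. Data normalized to full inhibition by 1.43 uM quinidine.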"}, "[8]": {"molecular_target": "Cytochrome P450 2C19 (Homo sapiens) (UniProt P33261)", "sequence (P33261 whole entry, looked up)": "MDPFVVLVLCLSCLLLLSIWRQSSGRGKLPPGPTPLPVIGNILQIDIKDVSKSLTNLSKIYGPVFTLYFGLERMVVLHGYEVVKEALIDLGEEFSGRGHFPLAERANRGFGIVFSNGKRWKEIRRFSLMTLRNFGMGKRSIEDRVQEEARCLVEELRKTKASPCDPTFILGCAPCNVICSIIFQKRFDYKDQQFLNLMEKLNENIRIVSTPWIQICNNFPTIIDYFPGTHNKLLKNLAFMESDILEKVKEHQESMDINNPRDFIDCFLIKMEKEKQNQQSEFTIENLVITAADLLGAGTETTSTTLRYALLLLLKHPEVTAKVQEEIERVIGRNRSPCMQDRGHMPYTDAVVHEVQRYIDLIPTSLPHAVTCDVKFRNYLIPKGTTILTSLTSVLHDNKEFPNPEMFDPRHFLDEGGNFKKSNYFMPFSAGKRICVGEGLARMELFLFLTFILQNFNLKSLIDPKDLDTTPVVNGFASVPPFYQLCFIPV", "experiment": "qHTS Assay for Inhibitors and Substrates of Cytochrome P450 2C19 (AID 899); note: nearly all actives have a fitted effect of over 60% in size; note: potency is the fitted concentration of half-maximal effect", "procedure,_shortened": "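NADPH-dependent conversion of Luciferin-H EGE (10uM, at KM) by 5nM enzyme in 50mM KPO4, 60 min at 37C following 10 min compound preincubation. Stopped with luciferin detection buffer; luminescence read after 20 min.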"}}, "note": "Where “and” joins values, the source holds several entries; their conditions need not be identical. Equal entries are not always repeated. Unmarked numbers belong to inactive results. Records with an inconclusive call do not appear. Where a call stands in place of a potency, no number is given. Calls of active or inactive are those of the source. Calls come from the whole dose curve; as a rule, active = well fitted curve in the direction sought with a large enough effect; inconclusive = small, poorly fitted or top-dose-only effect, or another doubt; inactive = no such curve, though single readings can be large; an effect the other way counts as inactive or inconclusive.", "data": [{"molecule": "CC1(C)C(=O)[C@@H]2OC2[C@@]2(C)C1CC(O)[C@]1(C)C2CC[C@@]2(C)C(c3ccoc3)OC(=O)C3OC312", "note": "(some centres not stated)", "values": [{"measurement": "Potency", "setting": "[1]", "result": "1 µM (active)"}, {"measurement": "Potency", "setting": "[2]", "result": "inactive"}, {"measurement": "Potency", "setting": "[3]", "result": "inactive"}, {"measurement": "outcome", "setting": "[4]", "result": "inactive"}]}, {"molecule": "CC(C)=CCCC(C)C1CC[C@@]2(C)C3=C(CC[C@@]12C)C1(C)CCC(O)C(C)(C)C1CC3", "note": "(some centres not stated)", "values": [{"measurement": "Potency", "setting": "[1]", "result": "15.8 µM (active)"}, {"measurement": "Potency", "setting": "[2]", "result": "inactive"}]}, {"molecule": "CC[C@]1(O)CC(O[C@@H]2CC(N(C)C)C(O)C(C)O2)c2c(cc3c(c2O)C(=O)c2c(O)ccc(O)c2C3=O)C1C(=O)OC", "note": "(some centres not stated)", "values": [{"measurement": "Potency", "setting": "[1]", "result": "inactive"}, {"measurement": "Potency", "setting": "[3]", "result": "inactive"}]}, {"molecule": "O=C(OC1Cc2c(O)cc(O)cc2OC1c1cc(O)c(O)c(O)c1)c1cc(O)c(O)c(O)c1", "note": "(configuration not stated)", "values": [{"measurement": "Potency", "setting": "[1]", "result": "20 µM (active)"}, {"measurement": "Potency", "setting": "[2]", "result": "inactive"}]}, {"molecule": "OC[C@@H]1O[C@@H](n2cnc3cncnc32)[C@@H](O)[C@H]1O", "values": [{"measurement": "Potency", "setting": "[1]", "result": "inactive"}, {"measurement": "outcome", "setting": "[5]", "result": "inactive"}, {"measurement": "outcome", "setting": "[6]", "result": "inactive"}]}, {"molecule": "CCCCCCCC/C=C\\CCCCCCCC(N)=O", "values": [{"measurement": "Potency", "setting": "[2]", "result": "inactive"}]}, {"molecule": "CC(C)C(C)/C=C/C(C)C1CCC2C3=CCC4CC(=O)CC[C@@]4(C)C3CC[C@]21C", "note": "(some centres not stated)", "values": [{"measurement": "Potency", "setting": "[1]", "result": "inactive"}, {"measurement": "Potency", "setting": "[2]", "result": "25.1 µM (active)"}]}, {"molecule": "COc1cc2c(cc1OC)[C@@H]1C(=O)c3ccc(OC)c(CC=C(C)C)c3OC1CO2", "note": "(some centres not stated)", "values": [{"measurement": "Potency", "setting": "[1]", "result": "3.16 µM (active)"}, {"measurement": "Potency", "setting": "[2]", "result": "inactive"}, {"measurement": "Potency", "setting": "[3]", "result": "inactive"}]}, {"molecule": "CN1Cc2c(ccc3c2OCO3)C2C(O)Cc3cc4c(cc3C21)OCO4", "note": "(configuration not stated)", "values": [{"measurement": "Potency", "setting": "[1]", "result": "12.6 µM (active) and 5.01 µM (active)"}, {"measurement": "Potency", "setting": "[3]", "result": "inactive"}, {"measurement": "outcome", "setting": "[4]", "result": "inactive"}]}, {"molecule": "c1ccc(CN2CCC3(CCc4ccccc43)CC2)cc1", "values": [{"measurement": "Potency", "setting": "[1]", "result": "inactive"}, {"measurement": "Potency", "setting": "[7]", "result": "0.0063 µM (active)"}, {"measurement": "Potency", "setting": "[8]", "result": "2.51 µM (active)"}]}, {"molecule": "CC(C)CC(N)C1(c2ccc(Cl)cc2)CCC1", "note": "(configuration not stated)", "values": [{"measurement": "Potency", "setting": "[1]", "result": "1.58 µM (active)"}, {"measurement": "Potency", "setting": "[2]", "result": "inactive"}]}, {"molecule": "COC(=O)NC/C=C\\c1nc(CC/C=C\\C(=O)O[C@H]2C[C@H]3CC(=O)O[C@@H](/C=C\\CC(C)C)C[C@@H]4CC[C@H](C)[C@H](C[C@@H](OC)C[C@H](C2)O3)O4)co1", "values": [{"measurement": "Potency", "setting": "[1]", "result": "5.01 µM (active)"}, {"measurement": "activity change, positive = activation", "setting": "[2]", "result": "-81.2% [at 11.4 µM]"}, {"measurement": "activity, negative = inhibition", "setting": "[8]", "result": "68.9% [at 11.4 µM]"}]}, {"molecule": "COc1ccc2c(c1)CN([C@H](C)[C@@H]1CC[C@@H]3[C@H]4CC[C@H]5C[C@@H](O)CC[C@@]5(C)[C@H]4CC[C@]31C)CO2", "values": [{"measurement": "activity change, negative = inhibition", "setting": "[1]", "result": "321% [at 11.4 µM]"}, {"measurement": "Potency", "setting": "[2]", "result": "3.98 µM (active)"}, {"measurement": "Potency", "setting": "[7]", "result": "3.16 µM (active)"}]}, {"molecule": "Cc1ccc2oc(-c3ccccc3)cc(=O)c2c1", "values": [{"measurement": "Potency", "setting": "[1]", "result": "10 µM (active)"}, {"measurement": "Potency", "setting": "[2]", "result": "inactive"}]}, {"molecule": "CCCCCCCCCc1ccc(OCCOCCOCCOCCOCCOCCOCCOCCOCCO)cc1", "values": [{"measurement": "Potency", "setting": "[1]", "result": "31.6 µM (active)"}, {"measurement": "Potency", "setting": "[2]", "result": "inactive"}]}, {"molecule": "CCC(C)C(=O)OC1C[C@@]2(C)C(c3ccoc3)OC(=O)CC23OC2(C)OC34C(OC(=O)C(C)C)[C@]3(O)C(OC(=O)C5(C)OC5C)[C@]5(C)CC3(O)[C@](C)(C5CC(=O)OC)C14O2", "note": "(some centres not stated)", "values": [{"measurement": "Potency", "setting": "[1]", "result": "2.51 µM (active)"}, {"measurement": "Potency", "setting": "[2]", "result": "inactive"}, {"measurement": "Potency", "setting": "[3]", "result": "inactive"}]}, {"molecule": "COC(=O)[C@@H]1[C@@H](O)[C@@]2(O)c3c(OC)cc(OC)cc3O[C@@]2(c2ccc(OC)cc2)[C@H]1c1ccccc1", "values": [{"measurement": "activity change, positive = activation", "setting": "[2]", "result": "-35.6% [at 11.4 µM]"}]}, {"molecule": "CC(C)=CCC1=C(O)c2ccccc2C(=O)C1=O", "values": [{"measurement": "Potency", "setting": "[2]", "result": "inactive"}]}, {"molecule": "CN1[C@@H]2CC[C@H]1CC(NC(=O)c1nn(C)c3ccccc13)C2", "note": "(some centres not stated)", "values": [{"measurement": "Potency", "setting": "[1]", "result": "inactive"}, {"measurement": "outcome", "setting": "[5]", "result": "inactive"}]}, {"molecule": "COc1ccc2[nH]c(C(=O)c3ccccc3)cc2c1", "values": [{"measurement": "Potency", "setting": "[1]", "result": "7.94 µM (active)"}, {"measurement": "Potency", "setting": "[2]", "result": "inactive"}]}, {"molecule": "CC(C)=CCCC1(C)C=Cc2c(O)c3c(c(CC=C(C)C)c2O1)OC12C(CC4CC1C(C)(C)OC2(C/C=C(/C)C(=O)O)C4O)C3=O", "note": "(configuration not stated)", "values": [{"measurement": "Potency", "setting": "[1]", "result": "inactive"}, {"measurement": "Potency", "setting": "[3]", "result": "inactive"}]}, {"molecule": "COc1cc2c(cc1OC)-c1c(O)c(OC)cc3c1[C@H](C2)N(C)CC3", "values": [{"measurement": "Potency", "setting": "[1]", "result": "7.94 µM (active)"}, {"measurement": "Potency", "setting": "[2]", "result": "inactive"}]}, {"molecule": "[O-]/[N+](=N\\O)c1ccccc1", "values": [{"measurement": "Potency", "setting": "[2]", "result": "inactive"}]}, {"molecule": "CC(=O)O[C@H]1CC[C@@]2(C)[C@@H](CC[C@H]3[C@H]2CC(=O)[C@@]2(C)[C@@H]3C[C@H]3CC(C)=CC(=O)[C@H]32)C1", "values": [{"measurement": "activity change, negative = inhibition", "setting": "[1]", "result": "295% [at 11.4 µM]"}, {"measurement": "Potency", "setting": "[2]", "result": "2 µM (active)"}]}, {"molecule": "CC(=O)Oc1ccc2c(c1)CCC1C2CC[C@]2(C)C(OC(C)=O)CCC12", "note": "(some centres not stated)", "values": [{"measurement": "Potency", "setting": "[2]", "result": "inactive"}]}, {"molecule": "COc1cc2c(cc1OC)[C@@H]1C(=O)c3ccc4c(c3OC1CO2)CC(C(C)C)O4", "note": "(some centres not stated)", "values": [{"measurement": "Potency", "setting": "[1]", "result": "25.1 µM (active)"}, {"measurement": "Potency", "setting": "[2]", "result": "inactive"}, {"measurement": "Potency", "setting": "[3]", "result": "inactive"}]}, {"molecule": "c1cc(Cc2cnc[nH]2)ccn1", "values": [{"measurement": "Potency", "setting": "[1]", "result": "3.98 µM (active)"}, {"measurement": "Potency", "setting": "[2]", "result": "inactive"}]}, {"molecule": "CC(C)CCCC1(C)C=Cc2c(O)c3c(c(CCC(C)C)c2O1)OC12C(CC4CC1C(C)(C)OC2(CCC(C)C(=O)O)C4O)C3=O", "note": "(configuration not stated)", "values": [{"measurement": "Potency", "setting": "[1]", "result": "inactive"}, {"measurement": "Potency", "setting": "[3]", "result": "inactive"}]}, {"molecule": "COC1=C[C@H]2[C@H]3Cc4ccc(OC)c(O)c4[C@@]2(CCN3C)CC1=O", "values": [{"measurement": "Potency", "setting": "[2]", "result": "inactive"}]}]}
